High-throughput results from PubChem BioAssay.
Only some compounds are listed: those with a hit (about 7.3% of all), similar ones and a draw of the others.
HCV inh: qHTS Assay for Inhibitors of Hepatitis C Virus (HCV). actives 3.4% (n = 340,000). Huh7.5.1 HCVcc-Cre infection, luciferase reporter, 44 h. Potency, µM (top dose mostly 41.8 µM), hits mostly inhibitors
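Compounds are dispensed onto cells plated 4 h earlier at 1,000 per well, with HCVcc-Cre virus (about 0.5 moi) added next. Following 44 h of culture, luminescent signal is measured for 15 sec after 15 min with substrate at room temperature.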
HCMV inh: qHTS Assay for inhibitors of the human cytomegalovirus (HCMV); HFF cells, HCMV-luciferase reporter, 72 h; active compounds read low; activity change, negative = inhibition, % at 57.5 µM; actives 4.5% (n = 410,000); AID 1259415, 2018; in the data active means activity change below about -60%; inconclusive means no clear call, values can overlap the other calls; inactive means above about -39%
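After 16 h attachment at 37C, HFF cells received test compound and HCMV-luciferase (1 PFU/cell); reporter luminescence read 72 h later, data normalized against buffer-only and known inhibitor Salinomycin.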
AmpC inh detg: qHTS Inhibitors of AmpC Beta-Lactamase (assay with detergent); P00811; AmpC hydrolysis of nitrocefin, absorbance 480 nm, 0.01% Triton; Potency, µM (series often up to 114 µM), hits mostly inhibitors; actives 0.041% (n = 370,000); AID 485294, 2010; further: nearly all actives have a fitted effect of over 25% in size
Target sequence (P00811 whole entry, looked up): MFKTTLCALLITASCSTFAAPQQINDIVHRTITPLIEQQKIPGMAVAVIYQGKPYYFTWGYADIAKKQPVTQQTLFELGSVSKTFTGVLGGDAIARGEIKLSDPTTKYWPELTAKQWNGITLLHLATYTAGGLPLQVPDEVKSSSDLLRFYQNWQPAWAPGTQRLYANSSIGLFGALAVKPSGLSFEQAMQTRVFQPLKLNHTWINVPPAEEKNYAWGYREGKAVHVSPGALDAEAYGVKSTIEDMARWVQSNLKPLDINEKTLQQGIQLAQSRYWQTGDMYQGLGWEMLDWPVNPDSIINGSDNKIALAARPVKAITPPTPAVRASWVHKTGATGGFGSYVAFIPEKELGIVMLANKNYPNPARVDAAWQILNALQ
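20 mM phosphate pH 7.0 + 0.01% (detergent screen) or 0.0001% Triton X-100; 5.3 nM AmpC reagent; cpd preinc 15 min RT; nitrocefin (800 uM stock) to start; A480 q20 s × 4 min; Activity was normalised to no-enzyme and no-compound control wells.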
FMDV antiviral: High Throughput Screening for Foot and Mouth Disease Virus Antivirals. FMDV antiviral cell-based qHTS. Potency, µM (highest dose often 57.9 µM), most hits filed as inhibitors. actives 1.2% (n = 410,000). AID 1159524, 2015; calls by dose curve; tested in HEK293T cells; further: read-out not given here; nearly all actives have a fitted effect of over 45% in size
AmpC no deterg: qHTS Inhibitors of AmpC Beta-Lactamase (assay without detergent); AmpC nitrocefin hydrolysis, absorbance 480 nm, 0.0001% Triton; AID 485341, 2010; Potency, µM (top dose mostly 57.1 µM), actives largely listed as inhibitors; actives 0.52% (n = 330,000); further: nearly all actives have a fitted effect of over 20% in size
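20 mM phosphate pH 7.0 + 0.01% (detergent screen) or 0.0001% Triton X-100; 5.3 nM AmpC reagent; cpd preinc 15 min RT; nitrocefin (800 uM stock) to start; A480 q20 s × 4 min; Activity was normalised to no-enzyme and no-compound control wells.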
Each line names hits and unclear results; the compound was inactive in the other large screens; ! = repeats disagree. Unless noted, the call rests on the fitted dose curve; in most records, active means well fitted curve in the direction sought with a large enough effect; inconclusive means small, poorly fitted or top-dose-only effect, or another doubt; inactive means no such curve, though single readings can be large; an effect the other way counts as inactive or inconclusive.

COc1cc(OC)c(OC)cc1/C=C1/Cc2ccccc2C1=O	HCV inh inconclusive
O=C(CN1CCCC1c1cccs1)Nc1cccc(S(=O)(=O)N2CCCC2)c1 (stereo not drawn)	HCV inh 10µM
O=C(c1cccc(S(=O)(=O)NCc2ccccc2)c1)N1CCN(c2ccccc2Cl)CC1	HCV inh 11µM (no result: AmpC inh detg, AmpC no deterg)
O=C1C2CCCN2C(c2ccc(F)cc2)N1c1ccc(Cl)cc1 (stereo not drawn)	HCMV inh -77
Cc1cc(=O)c2ccccc2n1Cc1ccccc1	HCV inh 13µM, HCMV inh -70, FMDV antiviral inconclusive
Cc1cc(NC(=O)c2coc(=O)c(Br)c2)ccc1C(C)C	FMDV antiviral 1µM, AmpC no deterg 16µM
Cc1cccc(N2CCN(C(=O)c3ccc(Cl)c(S(=O)(=O)NCc4ccco4)c3)CC2)c1C	HCV inh 10µM, FMDV antiviral inconclusive
Cc1cc(C)c2c(n1)sc1c(=O)n(-c3cc(Cl)ccc3C)nnc12	HCMV inh -60 (no result: HCV inh, AmpC no deterg)
Cc1cccc(N2CCN(C(=O)Cn3c(C)c4cnn(-c5ccccc5)c(=O)c4c3C)CC2)c1C	HCMV inh -81, FMDV antiviral 28µM (no result: HCV inh, AmpC no deterg)
Cc1ccc(C2C3=C(CCCC3=O)N=C3c4ccccc4C(=O)C32)cc1 (stereo not drawn)	HCV inh inconclusive, AmpC no deterg 18µM
CCN(c1ccccc1)S(=O)(=O)c1cc(C(=O)Nc2ccc(Br)cc2)ccc1F	HCV inh 2.8µM!, HCMV inh -89, AmpC inh detg inconclusive, FMDV antiviral 18µM
Cc1cc(C)nc(/N=C(\N)Nc2ccc(SC(F)F)cc2)n1	HCV inh inconclusive, HCMV inh inconclusive
CCC(C)(C)NC(=O)C(c1ccc(F)cc1)N(Cc1ccc(OC)cc1)C(=O)c1cnccn1 (stereo not drawn)	HCMV inh -66
C[C@@H]1CNC(=O)c2c(C(=O)N(C)Cc3ccccc3)ncn21	none (no result: HCV inh, AmpC inh detg, FMDV antiviral, AmpC no deterg)
CCc1ccc(NC(=O)C(=O)NCC(c2cccnc2)N2CCOCC2)cc1 (stereo not drawn)	none (no result: HCV inh, AmpC no deterg)
O=C(NCCCn1ccnc1)c1cc(-c2ccc(Cl)cc2)nc2ccccc12	HCV inh 11µM
O=C(c1ccccc1)c1ccc(N2CCN(C(=O)c3cccc(F)c3F)CC2)c(F)c1	HCV inh 12.6µM
O=C(Nc1ccccc1)N1CCc2scc[n+]2-c2ccccc21	HCV inh inconclusive, HCMV inh -67, AmpC inh detg inconclusive
CC(C)(C)NC(=O)CN(CC1CCCO1)C(=O)CNS(=O)(=O)c1ccc(F)cc1 (stereo not drawn)	none
O=C(Nc1ccc2oc(-c3ccncc3)nc2c1)c1ccc([N+](=O)[O-])o1	HCV inh 10µM, HCMV inh -102
CCOC(=O)[C@]12CCCC=C1N(CCc1ccc(OC)c(OC)c1)C(=O)[C@H](CC(=O)N1CCSCC1)C2	none (no result: HCV inh, AmpC inh detg, AmpC no deterg)
O=C(NC1CCN(Cc2ccccc2)CC1)C1CCN(S(=O)(=O)c2cccc3nsnc23)CC1	HCMV inh -62, FMDV antiviral inconclusive
COc1ccc(C(=O)NCc2nc(-c3cccc(NC(=O)c4ccc(C)s4)c3)oc2C)cc1	none (no result: HCV inh, HCMV inh, AmpC inh detg, AmpC no deterg)
CCOc1ccc(C(=O)N2CCN(Cc3ccccc3)CC2)cc1	none (no result: FMDV antiviral)
COc1ccc(-c2nn(-c3ccccc3)cc2C(=O)O)cc1N	none
Cc1cc(C)c(C#N)c(SCC(=O)C2CC2)n1	none
Cn1nccc1-c1ccc(C(=O)Nc2cccc(NS(C)(=O)=O)c2)c2occc12	FMDV antiviral inconclusive (no result: HCV inh, AmpC inh detg, AmpC no deterg)
COc1cc(CN2CCN(Cc3ccc([N+](=O)[O-])cc3)CC2)c([N+](=O)[O-])cc1OC	HCMV inh -76, AmpC inh detg inconclusive, FMDV antiviral inconclusive
CCCCCCCN1C2=NCCCN2c2ccccc21	HCV inh 10µM, HCMV inh inconclusive, FMDV antiviral inconclusive
COC1=CC(=O)c2ccccc2C1=O	HCV inh 1µM, FMDV antiviral inconclusive (no result: HCMV inh, AmpC inh detg)
CCCN(Cc1nnc(-c2ccccc2Cl)o1)C(=O)COc1ccc(Cl)cc1	HCV inh inconclusive
NNC(=O)c1ccc(N2CCc3ccccc32)c([N+](=O)[O-])c1	FMDV antiviral inconclusive
Cc1ccccc1NC(=O)CCN1CCN(C)CC1	AmpC inh detg inconclusive
O=S(=O)(c1ccc2c(c1)OCCO2)N1CCCN(S(=O)(=O)c2c(F)cccc2F)CC1	AmpC inh detg inconclusive (no result: HCV inh)
CC1CN(S(=O)(=O)c2cccc(-c3cn4ccccc4n3)c2)CC(C)O1 (stereo not drawn)	HCV inh inconclusive, HCMV inh -86.0 (no result: FMDV antiviral)
CCOc1ccc(C(=O)OCCN(CC)CC)cc1	none
Cc1ccc(OCc2nnc(NC(=O)c3ccco3)s2)c(C)c1	HCMV inh -105, AmpC inh detg inconclusive (no result: FMDV antiviral)
COCCn1ccc2c(OCC(=O)NCCc3ccccc3)cccc2c1=O	HCV inh 10µM, AmpC inh detg inconclusive
CCOc1ccc(C(=O)Nc2cccc([N+](=O)[O-])c2)cc1Br	HCV inh 7.1µM
CCC(=O)N1CCCc2cc(S(=O)(=O)CCC(=O)Nc3ccccc3C)ccc21	none
COc1ccccc1NC(=O)N1CCc2[nH]c3ccc(Cl)cc3c2C1	HCV inh 11µM, FMDV antiviral inconclusive
COc1ccc(C2=Nn3c(nnc3-c3ccccc3OC)SC2)cc1OC1CCOC1 (stereo not drawn)	HCMV inh -90 (no result: HCV inh, AmpC inh detg)
CCN(CC)C(=O)C1CCC(CNS(=O)(=O)c2cccc3cccnc23)CC1 (stereo not drawn)	AmpC inh detg inconclusive
CC(C)NC(=S)N/N=C/c1ccc2c(c1)OCCO2	HCMV inh -67
CCn1cc([N+](=O)[O-])c(C(=O)N2N=C(c3cccc4ccccc34)CC2c2ccccc2O)n1 (stereo not drawn)	HCV inh 11µM, FMDV antiviral inconclusive
Cc1cc(S(=O)(=O)Nc2ccc(C(=O)N3CCN(C(=O)c4ccco4)CC3)cc2)ccc1F	none
COc1ccc(-c2cc(C(=O)OC(C)C(=O)Nc3c(C)n(C)n(-c4ccccc4)c3=O)c3ccccc3n2)cc1 (stereo not drawn)	none
COc1ccccc1C1CC(=O)Nc2cc3c(cc21)OCCO3 (stereo not drawn)	HCV inh inconclusive, HCMV inh -85.0, FMDV antiviral inconclusive
COc1ccc(C(C)(O)c2nc(-c3ccc(OC)nc3)cs2)cc1 (stereo not drawn)	none (no result: HCV inh, AmpC inh detg, AmpC no deterg)
CCOc1ccc(C(=O)Nc2cccc(-c3nc4cccnc4o3)c2)cc1Cl	HCV inh 11µM (no result: HCMV inh)
